Results from the supplement of paper PMC10849652.
Of roughly 7,900 targets only a part is listed; those with a hit were picked by preference. About 0.6% of all pairs of compound and target were hits.

How the values were obtained:
Assay in all cases: log2 fold change, soluble protein after heating vs DMSO (PISA); higher = thermal stabilisation; K562 cells, 10 uM, 30 min; active = over 0.2 and 3.5 SD of the protein, either way, in both replicates (recomputed)
[1] = compound: CC[C@@H]1C(=O)N(C)c2cnc(Nc3ccc(C(=O)NC4CCN(C)CC4)cc3OC)nc2N1C1CCCC1
Method in brief: (§1)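 K562 cells at 2×10^6 cells/mL were treated with 10 μM compound for 30 min. Aliquots were heated for 3 min across 48°C-58°C, pooled, and extracted in PBS with 0.5% NP-40 at 4°C; soluble protein was the supernatant after 21,000xg for 90 min. Soluble protein was quantified by TMTpro 16plex LC-MS/MS with channel sums equalised, and reported as log2 fold change in thermal stability against DMSO controls, with values from duplicates.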

volasertib = compound: CC[C@@H]1C(=O)N(C)c2cnc(Nc3ccc(C(=O)N[C@H]4CC[C@H](N5CCN(CC6CC6)CC5)CC4)cc3OC)nc2N1C(C)C [volasertib]
Method in brief: as §1

[2] = compound: CC[C@H](C)N1C=C(C2=C(C=C(C=C21)C3=CN=C(C=C3)N4CCNCC4)C(=O)NCC5=C(C=C(NC5=O)C)C)C
Method in brief: as §1

epoxomicin = compound: CC[C@H](C)[C@@H](C(=O)N[C@@H]([C@@H](C)O)C(=O)N[C@@H](CC(C)C)C(=O)[C@]1(CO1)C)NC(=O)[C@H]([C@@H](C)CC)N(C)C(=O)C [epoxomicin]
Method in brief: as §1

[3] = compound: CCn1cc(-c2ccnc3[nH]c(-c4cccc(CN(C)C)c4)cc23)c(-c2ccc(NC(=O)N(C)C)cc2)n1
Method in brief: as §1

[4] = compound: CN(C)CC(=O)Nc1ccc2[nH]c(=O)c3ccccc3c2c1
Method in brief: as §1

rosiglitazone = compound: CN(CCOC1=CC=C(C=C1)C[C@H]2C(=O)NC(=O)S2)C3=CC=CC=N3 (racemic) [rosiglitazone]
Method in brief: as §1

[5] = compound: CN1C2=C(C3=C1C(=O)N(N=C3)CC4=CC(=CC=C4)N)SC(=C2)S(=O)C
Method in brief: as §1

[6] = compound: CN1CCC(CNc2ccc3ncc(-c4cccc(OC(F)(F)F)c4)n3n2)CC1
Method in brief: as §1

saracatinib = compound: CN1CCN(CCOc2cc(OC3CCOCC3)c3c(Nc4c(Cl)ccc5c4OCO5)ncnc3c2)CC1 [saracatinib]
Method in brief: as §1

sotrastaurin = compound: CN1CCN(c2nc(C3=C(c4c[nH]c5ccccc45)C(=O)NC3=O)c3ccccc3n2)CC1 [sotrastaurin]
Method in brief: as §1

alvocidib = compound: CN1CC[C@H](c2c(O)cc(O)c3c(=O)cc(-c4ccccc4Cl)oc23)[C@H](O)C1 [alvocidib]
Method in brief: as §1

Tubastatin A = compound: CN1CCc2c(c3ccccc3n2Cc2ccc(C(=O)NO)cc2)C1 [Tubastatin A]
Method in brief: as §1

defactinib = compound: CNC(=O)c1ccc(Nc2ncc(C(F)(F)F)c(NCc3nccnc3N(C)S(C)(=O)=O)n2)cc1 [defactinib]
Method in brief: as §1

rucaparib = compound: CNCc1ccc(-c2[nH]c3cc(F)cc4c3c2CCNC4=O)cc1 [rucaparib]
Method in brief: as §1

[7] = compound: CNc1nc(-c2ccc3c(N)n[nH]c3c2)cc(N2C[C@@H](C(=O)NC3CCCCC3)CC[C@H]2C)n1
Method in brief: as §1

encorafenib = compound: COC(=O)N[C@@H](C)CNc1nccc(-c2cn(C(C)C)nc2-c2cc(Cl)cc(NS(C)(=O)=O)c2F)n1 [encorafenib]
Method in brief: as §1

[8] = compound: COC(=O)[C@H](CCSC)NC(=O)C1=C(C=C(C=C1)NC[C@H](CS)N)C2=CC=CC=C2
Method in brief: as §1

[9] = compound: CCn1c(C(=O)N(C2CC2)C2CC2)cc2c3c(ncn3C)c(Nc3cc(C)n(C)n3)nc21
Method in brief: as §1

[10] = compound: CNC(=O)C1=CC=CC=C1NC2=NC(=NC=C2Cl)NC3=C(C=C(C=C3)N4CCOCC4)OC
Method in brief: as §1

Measured: log2 fold change

FAM118A (UniProt Q9NWS6)
Sequence of UniProt Q9NWS6 (Q9NWS6 whole entry, looked up): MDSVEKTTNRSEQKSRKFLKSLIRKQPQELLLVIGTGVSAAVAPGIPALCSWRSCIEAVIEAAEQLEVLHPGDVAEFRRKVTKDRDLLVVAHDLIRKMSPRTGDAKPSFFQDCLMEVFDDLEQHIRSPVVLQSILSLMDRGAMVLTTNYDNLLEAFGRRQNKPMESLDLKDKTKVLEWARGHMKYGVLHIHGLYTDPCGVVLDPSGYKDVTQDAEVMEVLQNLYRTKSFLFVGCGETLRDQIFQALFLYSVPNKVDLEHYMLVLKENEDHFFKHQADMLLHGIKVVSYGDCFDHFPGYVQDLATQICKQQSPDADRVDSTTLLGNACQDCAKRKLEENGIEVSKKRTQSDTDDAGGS
inactive: volasertib -0.54 | [2] 0.136 | epoxomicin 0.118 | [3] -0.075 | [4] 0.222 | rosiglitazone -0.02 | [5] -0.007 | [6] -0.142 | saracatinib -0.138 | sotrastaurin -0.135 | alvocidib -0.168 | Tubastatin A 0.029 | defactinib -0.179 | rucaparib 0.29 | [7] 0.068 | encorafenib -0.172 | [8] -0.079
active: [1] -0.812

ELAC1 (UniProt Q9H777)
Sequence of UniProt Q9H777 (Q9H777 whole entry, looked up): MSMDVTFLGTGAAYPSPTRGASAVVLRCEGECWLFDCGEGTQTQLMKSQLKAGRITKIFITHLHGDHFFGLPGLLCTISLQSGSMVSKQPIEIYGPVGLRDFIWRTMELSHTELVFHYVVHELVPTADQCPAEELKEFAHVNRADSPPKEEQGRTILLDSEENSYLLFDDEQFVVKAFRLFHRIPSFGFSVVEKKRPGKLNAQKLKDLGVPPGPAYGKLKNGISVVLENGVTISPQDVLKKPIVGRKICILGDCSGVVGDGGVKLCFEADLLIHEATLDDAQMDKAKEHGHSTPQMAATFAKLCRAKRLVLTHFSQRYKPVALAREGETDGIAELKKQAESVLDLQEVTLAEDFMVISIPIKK
inactive: [1] -0.067 | volasertib 0.055 | [2] 0.046 | epoxomicin -0.002 | [9] -0.073 | [4] 0 | [5] 0.079 | [6] -0.227 | saracatinib 0.094 | sotrastaurin 0.006 | alvocidib 0.051 | [10] -0.056 | defactinib -0.031 | rucaparib 0.153 | [7] 0.049 | encorafenib 0.063 | [8] 0.022
active: [3] -0.488

FAM193B (UniProt Q96PV7)
Sequence of UniProt Q96PV7 (Q96PV7 whole entry, looked up): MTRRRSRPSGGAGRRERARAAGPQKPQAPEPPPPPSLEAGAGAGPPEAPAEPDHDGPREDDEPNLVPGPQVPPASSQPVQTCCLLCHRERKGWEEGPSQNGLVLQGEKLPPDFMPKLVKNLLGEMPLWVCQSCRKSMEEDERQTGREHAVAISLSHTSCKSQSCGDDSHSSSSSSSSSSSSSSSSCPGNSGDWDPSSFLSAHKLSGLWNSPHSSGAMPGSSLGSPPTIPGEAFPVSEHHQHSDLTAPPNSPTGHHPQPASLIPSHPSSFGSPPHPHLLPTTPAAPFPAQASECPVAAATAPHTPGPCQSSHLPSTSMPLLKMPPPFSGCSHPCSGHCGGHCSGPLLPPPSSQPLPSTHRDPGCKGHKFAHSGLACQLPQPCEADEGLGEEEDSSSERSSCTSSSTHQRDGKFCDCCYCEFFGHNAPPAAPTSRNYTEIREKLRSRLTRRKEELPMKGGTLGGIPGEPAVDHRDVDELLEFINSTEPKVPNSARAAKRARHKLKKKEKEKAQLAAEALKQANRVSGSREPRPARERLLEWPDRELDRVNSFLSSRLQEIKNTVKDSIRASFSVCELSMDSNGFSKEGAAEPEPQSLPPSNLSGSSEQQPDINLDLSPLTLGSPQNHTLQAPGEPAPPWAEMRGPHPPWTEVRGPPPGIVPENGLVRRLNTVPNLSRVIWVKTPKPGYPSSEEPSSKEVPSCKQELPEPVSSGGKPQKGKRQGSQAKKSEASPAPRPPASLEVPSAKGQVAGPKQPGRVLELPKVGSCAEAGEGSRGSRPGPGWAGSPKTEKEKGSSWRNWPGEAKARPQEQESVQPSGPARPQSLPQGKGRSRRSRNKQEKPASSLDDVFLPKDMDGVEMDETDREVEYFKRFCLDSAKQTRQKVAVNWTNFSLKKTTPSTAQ
inactive: [1] 0.126 | volasertib 0.092 | epoxomicin -0.033 | [4] -0.442 | rosiglitazone 0.027 | [5] 0.247 | saracatinib -0.289 | sotrastaurin 0.06 | alvocidib -0.32 | Tubastatin A -0.007 | defactinib 0.231 | rucaparib 0.19 | [7] 0.096 | encorafenib 0.162 | [8] 0.044

CYP24A1 (UniProt Q07973)
inactive: [1] 0.252 | volasertib 0.379 | [2] -0.209 | [9] -0.126 | [3] 0.065 | [4] -0.175 | rosiglitazone -0.205 | [5] 0.288 | [6] 0.198 | saracatinib -0.144 | Tubastatin A 0.365 | [10] -0.075 | defactinib 0.394 | rucaparib 0.115 | [7] 0.078 | encorafenib 0.075 | [8] 0.016

FAM207A (UniProt Q9NSI2)
Sequence of UniProt Q9NSI2 (Q9NSI2 whole entry, looked up): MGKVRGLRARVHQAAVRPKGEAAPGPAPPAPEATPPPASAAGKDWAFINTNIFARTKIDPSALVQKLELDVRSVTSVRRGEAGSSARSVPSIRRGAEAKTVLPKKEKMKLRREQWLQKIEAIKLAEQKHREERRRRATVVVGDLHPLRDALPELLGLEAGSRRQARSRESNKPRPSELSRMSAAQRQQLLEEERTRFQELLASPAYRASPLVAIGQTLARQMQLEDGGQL
inactive: [1] -0.085 | volasertib -0.165 | [2] 0.044 | epoxomicin -0.024 | [9] 0.025 | [3] 0.023 | [4] 0.05 | rosiglitazone 0.146 | [5] 0.168 | saracatinib 0.005 | sotrastaurin -0.115 | Tubastatin A 0.106 | [10] 0.028 | defactinib 0 | rucaparib 0.064 | [7] 0.007 | encorafenib 0.149 | [8] 0.031
active: [6] 0.418

DNM2 (UniProt P50570)
Sequence of UniProt P50570 (P50570 whole entry, looked up): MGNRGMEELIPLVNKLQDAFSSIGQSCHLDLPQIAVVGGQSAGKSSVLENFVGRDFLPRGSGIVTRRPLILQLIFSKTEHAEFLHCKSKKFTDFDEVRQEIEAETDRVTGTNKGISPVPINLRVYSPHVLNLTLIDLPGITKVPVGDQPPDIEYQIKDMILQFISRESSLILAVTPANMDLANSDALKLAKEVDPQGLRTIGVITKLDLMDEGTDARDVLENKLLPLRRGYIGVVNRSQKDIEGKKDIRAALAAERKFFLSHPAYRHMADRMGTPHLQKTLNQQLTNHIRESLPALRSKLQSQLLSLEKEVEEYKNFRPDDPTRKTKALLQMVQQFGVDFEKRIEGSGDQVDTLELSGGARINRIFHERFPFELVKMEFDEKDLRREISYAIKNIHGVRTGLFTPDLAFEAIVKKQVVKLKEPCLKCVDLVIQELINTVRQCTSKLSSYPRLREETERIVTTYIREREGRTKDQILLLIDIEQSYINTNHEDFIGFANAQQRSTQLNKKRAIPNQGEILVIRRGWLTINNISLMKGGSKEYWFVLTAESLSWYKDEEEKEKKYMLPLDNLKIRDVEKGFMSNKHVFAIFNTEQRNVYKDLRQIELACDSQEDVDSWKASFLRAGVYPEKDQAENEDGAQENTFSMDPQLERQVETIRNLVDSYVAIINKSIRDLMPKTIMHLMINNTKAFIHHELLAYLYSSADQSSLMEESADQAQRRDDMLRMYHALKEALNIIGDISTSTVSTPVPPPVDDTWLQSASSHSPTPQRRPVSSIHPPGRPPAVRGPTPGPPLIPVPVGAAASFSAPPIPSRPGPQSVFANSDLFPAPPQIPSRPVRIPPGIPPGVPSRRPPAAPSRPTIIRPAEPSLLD
active: [6] -0.349
inactive: [1] -0.013 | volasertib -0.015 | [2] 0.043 | epoxomicin 0.029 | [9] -0.002 | [3] -0.091 | [4] 0.037 | rosiglitazone 0.05 | [5] -0.044 | saracatinib -0.028 | sotrastaurin 0.043 | alvocidib -0.074 | Tubastatin A 0 | [10] -0.027 | defactinib -0.02 | rucaparib 0.035 | [7] 0.029 | encorafenib 0.009 | [8] -0.03

EIF4G3 isoform 3 (UniProt O43432)
inactive: [1] -0.074 | volasertib -0.165 | [2] 0.007 | [9] 0.012 | [4] 0.039 | rosiglitazone 0.019 | [5] 0.021 | saracatinib -0.076 | sotrastaurin -0.038 | alvocidib -0.018 | Tubastatin A -0.016 | [10] -0.019 | defactinib 0.04 | rucaparib 0.519 | [7] -0.056 | encorafenib 0.031 | [8] -0.025

DEGS1 (UniProt O15121)
Sequence of UniProt O15121 (O15121 whole entry, looked up): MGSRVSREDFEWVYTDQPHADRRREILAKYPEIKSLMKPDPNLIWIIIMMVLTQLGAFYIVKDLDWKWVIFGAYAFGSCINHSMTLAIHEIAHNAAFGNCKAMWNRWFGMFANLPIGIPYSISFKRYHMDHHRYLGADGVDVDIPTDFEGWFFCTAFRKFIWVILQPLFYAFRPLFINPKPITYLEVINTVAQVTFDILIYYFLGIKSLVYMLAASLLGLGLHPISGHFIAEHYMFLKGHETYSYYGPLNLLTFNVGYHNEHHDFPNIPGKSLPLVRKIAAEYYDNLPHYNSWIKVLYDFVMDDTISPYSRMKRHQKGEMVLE
active: Tubastatin A -0.521
inactive: [1] 0.061 | volasertib -0.02 | [2] 0.012 | epoxomicin -0.037 | [9] -0.028 | [3] -0.168 | [4] 0.068 | rosiglitazone -0.041 | [5] -0.1 | [6] 0.019 | saracatinib 0.088 | sotrastaurin -0.022 | alvocidib 0.036 | [10] 0.046 | defactinib -0.18 | rucaparib 0.002 | [7] 0.029 | encorafenib 0.002 | [8] 0.106

ELF1 (UniProt P32519)
Sequence of UniProt P32519 (P32519 whole entry, looked up): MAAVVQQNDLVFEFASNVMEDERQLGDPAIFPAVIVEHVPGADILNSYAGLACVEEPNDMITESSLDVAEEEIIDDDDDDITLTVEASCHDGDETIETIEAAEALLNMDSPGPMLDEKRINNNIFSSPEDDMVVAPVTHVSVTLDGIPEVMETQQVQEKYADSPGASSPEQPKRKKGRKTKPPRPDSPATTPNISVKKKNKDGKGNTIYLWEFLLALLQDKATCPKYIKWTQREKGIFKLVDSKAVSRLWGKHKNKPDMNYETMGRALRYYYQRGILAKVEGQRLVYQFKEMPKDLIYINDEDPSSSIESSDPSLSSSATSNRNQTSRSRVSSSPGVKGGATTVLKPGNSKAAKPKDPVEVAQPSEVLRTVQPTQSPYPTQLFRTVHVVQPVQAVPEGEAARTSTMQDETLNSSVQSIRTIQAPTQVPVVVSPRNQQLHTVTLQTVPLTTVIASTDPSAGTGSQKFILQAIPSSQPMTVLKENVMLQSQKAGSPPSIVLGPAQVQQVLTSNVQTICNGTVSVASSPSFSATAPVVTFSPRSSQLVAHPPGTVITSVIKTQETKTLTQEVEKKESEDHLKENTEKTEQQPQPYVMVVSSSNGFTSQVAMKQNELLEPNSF
inactive: [1] 0.116 | volasertib -0.516 | [2] 0.185 | epoxomicin 0.117 | [9] -0.161 | [5] 0.027 | saracatinib 0.02 | sotrastaurin -0.027 | alvocidib -0.101 | Tubastatin A 0.075 | [10] 0.013 | rucaparib -0.301 | [7] -0.03 | encorafenib 0.018

EEF1A1 (UniProt P68104)
Sequence of UniProt P68104 (P68104 whole entry, looked up): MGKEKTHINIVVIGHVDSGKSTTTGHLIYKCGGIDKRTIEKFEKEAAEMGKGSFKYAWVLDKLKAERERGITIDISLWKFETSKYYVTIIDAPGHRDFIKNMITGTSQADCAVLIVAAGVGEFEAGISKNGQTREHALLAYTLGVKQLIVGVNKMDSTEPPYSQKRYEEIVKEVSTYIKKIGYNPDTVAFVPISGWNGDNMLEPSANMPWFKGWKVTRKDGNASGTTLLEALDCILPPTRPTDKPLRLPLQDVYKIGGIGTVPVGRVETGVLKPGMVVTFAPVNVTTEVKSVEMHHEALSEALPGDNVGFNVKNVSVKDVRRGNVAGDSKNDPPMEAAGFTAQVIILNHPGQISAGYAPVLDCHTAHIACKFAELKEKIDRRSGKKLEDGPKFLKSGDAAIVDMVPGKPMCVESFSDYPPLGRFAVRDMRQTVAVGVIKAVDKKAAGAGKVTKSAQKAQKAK
active: alvocidib -0.885
inactive: [1] -0.19 | volasertib 0.098 | [2] 0.131 | epoxomicin 0.148 | [9] 0.021 | [4] 0.165 | rosiglitazone -0.326 | [5] -0.121 | saracatinib 0.093 | sotrastaurin -0.082 | Tubastatin A -0.096 | [10] 0.007 | defactinib -0.079 | rucaparib 0.146 | [7] 0.102 | encorafenib -0.009 | [8] -0.059

EIF2AK3 (UniProt Q9NZJ5)
inactive: [1] 0.322 | volasertib -0.114 | [2] 0.357 | epoxomicin 0.033 | [9] -0.295 | [3] 0.106 | rosiglitazone -0.308 | [5] 0.14 | [6] -0.017 | saracatinib -0.019 | alvocidib 0.045 | Tubastatin A 0.039 | [10] 0.183 | rucaparib -0.125 | [7] 0.082 | encorafenib -0.216

EBNA1BP2 (UniProt Q99848)
inactive: [1] 0.167 | volasertib 0.351 | [2] 0.021 | epoxomicin -0.343 | [9] -0.059 | [3] 0.132 | [4] -0.106 | rosiglitazone -0.25 | [5] 0.379 | [6] 0.197 | saracatinib -0.081 | sotrastaurin -0.138 | alvocidib 0.165 | Tubastatin A 0.34 | [10] -0.047 | defactinib 0.512 | rucaparib 0.23 | [7] 0.142 | encorafenib 0.13 | [8] 0.086

EXTL2 (UniProt Q9UBQ6)
inactive: [1] 0.057 | volasertib -0.052 | [2] 0.041 | epoxomicin -0.035 | [9] -0.04 | [3] -0.046 | [4] 0.06 | rosiglitazone -0.024 | [5] -0.001 | [6] -0.157 | saracatinib 0.157 | sotrastaurin 0.036 | alvocidib -0.122 | Tubastatin A -0.136 | [10] -0.072 | defactinib -0.145 | rucaparib 0.001 | [7] 0.052 | encorafenib -0.08 | [8] 0.13

DOLPP1 (UniProt Q86YN1)
Sequence of UniProt Q86YN1 (Q86YN1 whole entry, looked up): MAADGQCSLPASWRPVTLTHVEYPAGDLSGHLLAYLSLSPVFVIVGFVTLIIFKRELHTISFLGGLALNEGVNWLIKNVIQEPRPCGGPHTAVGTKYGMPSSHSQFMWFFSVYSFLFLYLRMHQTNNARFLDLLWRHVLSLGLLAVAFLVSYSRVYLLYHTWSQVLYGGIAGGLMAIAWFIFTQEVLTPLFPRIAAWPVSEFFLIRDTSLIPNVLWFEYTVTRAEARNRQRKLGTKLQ
inactive: [1] -0.062 | volasertib -0.008 | [2] -0.052 | [9] -0.129 | [4] 0.133 | rosiglitazone -0.034 | alvocidib -0.059 | Tubastatin A -0.066 | [10] 0.012 | defactinib -0.134 | rucaparib 0.087 | encorafenib -0.057 | [8] 0.156

CWF19L2 (UniProt Q2TBE0)
inactive: [1] -0.051 | volasertib -0.107 | [9] -0.131 | [3] 0.094 | [5] 0.231 | [6] 0.21 | saracatinib -0.089 | sotrastaurin -0.15 | alvocidib 0.081 | Tubastatin A -0.079 | [10] -0.034 | rucaparib 0.102 | [7] -0.014 | encorafenib -0.002

ENTPD7 (UniProt Q9NQZ7)
Sequence of UniProt Q9NQZ7 (Q9NQZ7 whole entry, looked up): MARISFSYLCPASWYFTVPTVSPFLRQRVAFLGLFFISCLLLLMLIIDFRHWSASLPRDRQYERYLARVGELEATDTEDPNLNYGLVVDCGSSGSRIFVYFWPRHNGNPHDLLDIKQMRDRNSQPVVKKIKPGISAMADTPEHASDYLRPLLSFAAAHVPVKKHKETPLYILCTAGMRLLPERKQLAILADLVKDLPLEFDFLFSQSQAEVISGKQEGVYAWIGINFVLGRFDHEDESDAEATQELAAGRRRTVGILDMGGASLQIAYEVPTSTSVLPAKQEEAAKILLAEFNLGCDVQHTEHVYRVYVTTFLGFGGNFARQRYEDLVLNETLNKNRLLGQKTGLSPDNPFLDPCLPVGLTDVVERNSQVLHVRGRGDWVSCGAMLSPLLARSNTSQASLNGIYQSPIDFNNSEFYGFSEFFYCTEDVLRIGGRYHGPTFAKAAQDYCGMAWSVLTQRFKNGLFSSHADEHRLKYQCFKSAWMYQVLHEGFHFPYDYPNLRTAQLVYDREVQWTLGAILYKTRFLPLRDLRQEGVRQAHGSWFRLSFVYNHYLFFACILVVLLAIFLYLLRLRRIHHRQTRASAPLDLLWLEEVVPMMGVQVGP
inactive: [1] -0.204 | volasertib -0.233 | [2] 0.08 | epoxomicin 0.032 | [9] 0.032 | rosiglitazone 0.061 | [5] -0.021 | saracatinib 0.155 | sotrastaurin 0.17 | Tubastatin A 0.064 | [10] -0.162 | rucaparib -0.078 | [7] 0.136 | encorafenib -0.26

DENND10 (UniProt Q8TCE6)
inactive: [1] -0.041 | volasertib -0.241 | [2] 0.121 | epoxomicin -0.041 | [9] -0.048 | [4] 0.076 | rosiglitazone 0.007 | [5] -0.031 | saracatinib 0.035 | sotrastaurin 0.015 | alvocidib 0 | Tubastatin A 0.007 | [10] -0.039 | defactinib -0.058 | rucaparib -0.065 | [7] -0.035 | encorafenib 0.008 | [8] -0.048

DNAH5 (UniProt Q8TE73)
inactive: [1] 0.042 | volasertib 0.01 | [2] -0.079 | epoxomicin -0.052 | [9] -0.015 | [3] -0.009 | [4] -0.031 | rosiglitazone -0.044 | [5] 0.029 | [6] 0.03 | saracatinib 0.058 | sotrastaurin 0.017 | alvocidib 0.044 | Tubastatin A 0.058 | [10] -0.057 | defactinib 0.015 | rucaparib -0.071 | [7] -0.099 | encorafenib -0.006 | [8] -0.072
